From PubChem
Chronic BCR inh: qHTS Assay to Find Inhibitors of Chronic Active B-Cell Receptor Signaling | hit rate 0.05% among 340,000 | Potency, µM (top dose mostly 46.1 µM), without a hit: at the highest dose activity change, negative = inhibition, most hits filed as inhibitors | ABC-DLBCL IkBa-CBG/CBR reporter, luminescence ratio, 4 h; active = well fitted inhibition curve with a large enough effect in the signal ratio, with a control signal flat, not every such curve was filed as active; inconclusive = small, poorly fitted or top-dose-only effect, or effect the other way, or a change in a side signal; the % refers to the signal ratio;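 also: plate controls were basal doxycycline-induced cells for no effect and cells given 10 µM MG132 for full effect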
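Concentration-response series (up to 46 uM) were applied to TMD8 dual-reporter cells for 4 h at 37C with doxycycline. Green/red ratio, after filter-overlap correction, defined %Activity; red signal alone was normalised to basal cells and zero luminescence.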
VP16 counter: VP16 counterscreen qHTS for inhibitors of ROR gamma transcriptional activity | Drosophila S2 Gal4-VP16 UAS-luciferase, luminescence, 20 h | Potency, µM (top dose mostly 53.6 µM), without a hit: at the highest dose activity, negative = inhibition, hits mostly inhibitors | hit rate 3.5% among 310,000 | AID 2546, 2010;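 also: Gal4-VP16 expression switched on by copper sulfate through the metallothionein promoter; % is scaled to controls: 0 for no effect and ±100 for the full control effect; nearly all actives have a fitted effect of over 50% in size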
Mito fusion yeast: qHTS Assay for Small Molecule Inhibitors of Mitochondrial Division or Activators of Mitochondrial Fusion; S. cerevisiae fusion-defective mutant growth rescue, CellTiterGlo 48 h; AID 485298, 2010; Potency, µM (titrated, usually from 46.1 µM), for the others: at the top dose growth rescue (activation), usual class: activators; hit rate 0.23% among 320,000; also: % of control where 0% means no effect; nearly all actives have a fitted effect of over 45% in size
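Luminescent cell viability in 1536-well qHTS format served as the measure of rescued growth in ts fusion-mutant S. cerevisiae cultured on non-fermentable YPEG for 48 hours at 37C.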
uPA generation: qHTS for Inhibitors of Cell Surface uPA Generation; Potency, µM (top dose mostly 38.3 µM), inactives show top-dose activity change, negative = inhibition, most hits filed as inhibitors; hit rate 0.31% among 330,000; cell surface uPA generation assay, qHTS; active = well fitted inhibition curve with a large enough effect; inconclusive = small, poorly fitted or top-dose-only effect; inactive = no such curve, though single readings can be large or run the other way; tested in mouse RAW 264.7 cells; also: % is scaled to controls: 0 for no effect and ±100 for the full control effect; nearly all actives have a fitted effect of over 55% in size
Integrin act MD: qHTS for Activators of Integrin-Mediated Alleviation for Muscular Dystrophy; Potency, µM (titrated, usually from 38.3 µM), without a hit: at the highest dose activation, usual class: activators; AID 624291, 2012; hit rate 0.064% among 350,000; alpha7betagal myoblasts, beta-gal FDG fluorescence, 48 h;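 also: 100% = response of the positive control SU9516; nearly all actives have a fitted effect of over 60% in size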
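alpha7betagal+/- myoblasts (passage 13, 250/well) treated 48 h at 37C with compounds at 1:260 dilution of DMSO stock. Lysed, then beta-galactosidase activity read as FDG fluorescence (ex 480/em 540) after 30 min, with pre-read for autofluorescence.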
RORgamma inh: qHTS for inhibitors of ROR gamma transcriptional activity | AID 2551, 2010 | Potency, µM (series often up to 53.6 µM), inactives show at the highest dose activity change, negative = inhibition, hits mostly inhibitors | Nuclear receptor ROR-gamma (Mus musculus), P51450 | hit rate 5.4% among 310,000 | Drosophila S2 Gal4-RORgamma UAS-luciferase reporter, 20 h; also: % is scaled to controls: 0 for no effect and ±100 for the full control effect; nearly all actives have a fitted effect of over 60% in size
Target sequence (P51450 whole entry, looked up, the tested form may be a part): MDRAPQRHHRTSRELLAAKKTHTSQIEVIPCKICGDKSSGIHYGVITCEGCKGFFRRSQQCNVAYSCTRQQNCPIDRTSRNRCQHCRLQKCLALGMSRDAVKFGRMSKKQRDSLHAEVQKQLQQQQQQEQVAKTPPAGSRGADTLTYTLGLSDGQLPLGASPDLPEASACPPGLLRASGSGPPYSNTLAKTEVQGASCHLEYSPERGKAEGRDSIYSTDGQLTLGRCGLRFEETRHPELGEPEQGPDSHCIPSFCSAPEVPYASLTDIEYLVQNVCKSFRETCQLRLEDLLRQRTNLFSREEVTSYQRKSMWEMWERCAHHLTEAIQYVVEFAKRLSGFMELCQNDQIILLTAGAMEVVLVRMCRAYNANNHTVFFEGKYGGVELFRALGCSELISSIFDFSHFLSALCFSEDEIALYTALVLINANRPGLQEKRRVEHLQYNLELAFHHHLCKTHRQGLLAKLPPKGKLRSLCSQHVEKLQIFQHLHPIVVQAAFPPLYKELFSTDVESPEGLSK
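Using a luciferase readout, inhibitors were identified by reduced reporter activity in Drosophila cells coexpressing a copper-inducible Gal4–ROR gamma fusion and UAS-driven Photinus luciferase, incubated 20 hr after 700 uM copper sulfate.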
* = called active by the depositor; ? = inconclusive; . = no result given; [ ] = dose if it differs, or a comment. This is a sample that favours compounds with a hit; in the whole collection about 5.5% have one here. Unless noted, calls follow the shape of the dose curve; as a rule, active = well fitted curve in the direction sought with a large enough effect; inconclusive = small, poorly fitted or top-dose-only effect, or another doubt; inactive = no such curve, though single readings can be large; an effect the other way counts as inactive or inconclusive. Potency is read from the fitted curve at half-maximal effect.

SMILES | Chronic BCR inh | VP16 counter | Mito fusion yeast | uPA generation | Integrin act MD | RORgamma inh
O=c1c2ccccc2oc2ccc(C#CC3(O)CCCCC3)cc12 | . | . | . | 2.82µM* | 11.4% | .
COc1ccc(NC(=S)c2ccncc2)cc1 | 0.3% | 5.4% | 0.0% | -1.1% | 12.7% | 32.8%
O=c1[nH]c(=O)n(Cc2ccco2)c2c1C(C(F)(F)F)(C(F)(F)F)N=C(CCC1CCCCC1)N2 | -1.1% | ? | 3.1% | 2.4% | 10.1% | -7.4%
CC(C)C[C@H](NC(=O)c1nc[nH]c1C(=O)NCCCCCNC(=O)OC(C)(C)C)C(=O)OCc1ccccc1 | ? | 6.31µM* | -1.5% | 21.8% | -1.4% | 12.6µM*
COc1cc(-c2noc(C)c2C#Cc2ccsc2)cc(OC)c1OC | ? | -6.7% | 4.1% | 2µM* | -23.6% | -2.3%
COc1ccc(O[C@H]2C=C[C@@H](c3ccccc3)O[C@H]2CO/N=C2/[C@H]3O[C@@H]3[C@@H](O)[C@H]3[C@H]2CCn2c(=O)n(-c4ccccc4)c(=O)n23)cc1 | . | -7.8%[10 µM] | . | . | . | -1.5%[10 µM]
CCCC[C@@H](NC(=O)[C@@H](Cc1cn(C(=O)OC)c2ccccc12)NC(=O)[C@H](CC(C)(C)C)NC(=O)N1[C@H](C)CCC[C@@H]1C)C(=O)O | . | 8.3% | . | . | . | -0.9%
Cc1cccc(NC(=S)/N=C(\N)Nc2nc(C)c3ccccc3n2)c1 | -0.2% | 5.01µM* | 17.7% | -9.1% | -7.1% | 2.24µM*
CNC(=O)c1[nH]cnc1C(=O)Nc1ccc(F)cc1 | ? | ? | 5.9% | -20.0% | 10.6% | 12.6µM*
COc1cc(Cl)c(C)cc1NCC(=O)Nc1cccc(S(=O)(=O)N2CCCC2)c1 | -11.0% | . | -0.2% | -0.1% | 0.0% | .
Cc1cc(C)c(S(=O)(=O)NCc2ccncc2)c(C)c1 | -1.4% | 8.91µM* | 1.1% | -5.1% | -40.3% | ?
CCOc1ccc(C2C(=O)N(C3CCCCC3)CC(=O)N2Cc2ccc(F)cc2)cc1OC (stereo not given) | -10.9% | . | . | . | . | .
CCC1=C(OC(=O)N(CC)CC)N2C(=O)OC(=NCCOC)[C@]2(C)[C@H]2C1=CC[C@H]1C(=O)NC(=O)[C@H]12 | . | -7.8% | . | . | . | -0.3%
CCCCn1c(=O)n(CC(=O)Nc2c(CC)cccc2CC)c(=O)c2c1nc(CO)n2CCC | 2.6% | -2.1% | -1.1% | -7.4% | 17.2% | 7.08µM*
Cc1ccc(NC(=O)Cn2c(=O)n(Cc3ccccc3)c(=O)c3c2c2cc(C)ccc2n3C)cc1 | -5.8% | . | . | . | . | .
CC(C)C[C@H](NC(=O)[C@H]1O[C@@H]1C(=O)O)C(=O)NCCCCN=C(N)N | . | -2.0% | . | . | . | 0.6%
O=C(CCl)Nc1cccc(Oc2cnccn2)c1 | ? | ? | -42.5% | ? | -11.4% | ?
CC(C)Cn1c2c(c(=O)[nH]c1=O)C(C(F)(F)F)(C(F)(F)F)N=C(CCC1CCCCC1)N2 | ? | 11.2µM* | -0.9% | 15.1% | -18.3% | ?
COc1cccc(N=NC2C(=O)N(C(N)=S)N=C2C)c1 (stereo not given) | . | . | . | 7.7% | 20.9% | .
Cn1ncc(Br)c1C(=O)N/N=C/c1cccc(OC2CSC2)c1 | -6.3% | -15.8% | -0.7% | 5.2% | 10.1% | -6.5%
COc1ccc(C(=O)NCCSc2ccccc2)cc1 | ? | ? | -0.9% | -6.1% | 28.6% | 11.2µM*
Cc1cccc(C)c1NC(=O)c1ccc(-c2ccc(Cl)cc2Cl)o1 | 4.2% | -1.1% | ? | 5.1% | 17.2% | -1.5%
CCCC(=NC(C)CC)C1=C(O)CC(c2ccccc2)CC1=O (stereo not given) | 11.2% | -10.3% | 1.6% | -1.5% | 12.5% | 25.0%
Cc1ccc(NC(=S)NCCN2CCOCC2)cc1C | 0.1% | -5.9% | -9.8% | . | -8.8% | 11.2µM*
N/C(=N\OC(=O)c1ccc2c(c1)OCO2)c1ccncc1 | ? | ? | 0.6% | ? | ? | 10µM*
SMILES | Chronic BCR inh | VP16 counter | Mito fusion yeast | uPA generation | Integrin act MD | RORgamma inh
COc1ccc(C(C)=O)cc1CSc1nc(NCc2ccccc2)c2ccccc2n1 | -7.1% | . | . | . | . | .
O=C(c1ccc(Cl)cc1)N1CCN(c2ccc([N+](=O)[O-])c3ncccc23)CC1 | . | . | 23.1µM* | . | . | .
COC(=O)C1=C(C)N(C)C(=S)NC1c1ccc(OC)cc1OC (stereo not given) | -2.3% | ? | 0.8% | 11.1% | 2.0% | 15.8µM*
COc1ccc(-c2nnc(SCc3ccccc3F)o2)cc1OC | ? | -2.4% | 12.7% | -3.7% | 11.6% | 28.3%
COC(=O)c1cccc(C23CC4(C2)[C@H](CN(CC2CCCCC2)[C@@H]4c2ccccc2)C3c2ccc(Cl)nc2)c1 (stereo not given in full) | . | -12.2% | . | . | . | 8.1%
CC(=O)NC(=S)Nc1ccc(S(=O)(=O)N2CCOCC2)cc1 | ? | -2.9% | -17.1% | -0.9% | -7.0% | 23.3%
O=C(N/N=C/c1ccccc1C(=O)O)c1ccccc1Br | ? | 8.8% | -6.7% | 1.3% | 14.6% | 16.6%
Cc1cccc(-n2ncc3c2CCCC3NC(=O)c2ccc[n+]([O-])c2)c1C (stereo not given) | -0.4% | ? | 1.2% | 4.2% | 0.0% | 34.1%
CCOC(=O)N1CCc2c(sc(NCc3ccc(N(C)C)cc3)c2C(=O)Nc2ccc(OC)cc2)C1 | -2.5% | . | . | . | . | .
COCC(C)NC(=O)COc1ccc(Cl)cc1Cl (stereo not given) | ? | -9.6% | 3.2% | 0.8% | 16.0% | -32.2%
O=C(CSc1ccccc1)NCCCc1ccccc1 | ? | -2.0% | 17.6% | -1.5% | -34.9% | 33.3%
Cc1snc(SCC(=O)N/N=C(\N)COc2ccc(F)cc2)c1C#N | 4.3% | 4.47µM* | 3.5% | . | 10.2% | 2.51µM*
COc1cc(/C=N/Nc2nc(Nc3ccccc3)nc(N3CCOCC3)n2)ccc1OC(=O)c1ccco1 | ? | 4.9% | 2.8% | ? | -17.2% | -22.1%
O=C(NC(=S)Nc1ccc(CN2CCOCC2)cc1)c1ccc(-c2ccc(Br)cc2)o1 | 0.0% | -14.0% | -3.4% | 2.4% | 5.1% | -25.8%
Cc1sc2ncn(CC(=O)NCCCN3CC(C)CC(C)C3)c(=O)c2c1S(=O)(=O)N1CC(C)CC(C)C1 (stereo not given) | -2.4% | -2.6% | 4.2% | 1.3% | 11.3% | -4.1%
Nc1nonc1-n1nnc(C(=O)N/N=C/c2cccs2)c1-c1ccc2c(c1)OCO2 | 3.4% | 10µM* | -2.8% | -3.0% | 66.2% | 7.94µM*
O=C(N/N=C/c1ccccc1)c1ccc(-c2ccccc2)cc1 | 3.0% | 3.8% | -0.2% | -3.7% | 1.6% | 11.1%
C=CCOc1ccc(CNn2cn[nH]c2=S)cc1 | -14.1% | ? | -1.1% | -3.0% | 5.4% | 12.6µM*
COc1ccc(C2=C(c3ccc(OC)c(OC)c3)CN3CCCCC3C2)cc1 (stereo not given) | ? | . | . | -4.5% | 15.8% | .
O=C(C[C@H]1C/C=C\C[C@H](Cc2ccc(F)cc2)C(=O)O[C@@H](c2ccccc2)CNC1=O)NCCO | -0.4% | . | . | 3.9% | -39.3% | .
CCOC(=O)c1sc(=N)n(-c2ccc(OC)cc2)c1C | -21.7% | 20.9% | -2.5% | -6.6% | 2µM* | 14.8%
Cc1ccc(C(=O)CCS(=O)(=O)c2ccc(F)cc2)cc1 | ? | 3.55µM* | -0.5% | 11.2µM* | -40.3% | 3.16µM*
